Results: ChEMBL document CHEMBL2218924, “A broad activity screen in support of a chemogenomic map for kinase signalling research and drug discovery” (Biochem J, 2013)

Assays:
[1] = target: Serine/threonine-protein kinase PAK 4 (Homo sapiens) (UniProt O96013); details: at 10 µM
[2] = target: Serine/threonine-protein kinase PAK 5 (Homo sapiens) (UniProt Q9P286); details: at 1 µM
[3] = target: Serine/threonine-protein kinase PAK 5 (Homo sapiens) (UniProt Q9P286); details: at 10 µM
[4] = target: Serine/threonine-protein kinase PAK 6 (Homo sapiens) (UniProt Q9NQU5); details: at 1 µM
[5] = target: Serine/threonine-protein kinase PAK 6 (Homo sapiens) (UniProt Q9NQU5); details: at 10 µM
[6] = target: PAS domain-containing serine/threonine-protein kinase (Homo sapiens) (UniProt Q96RG2); details: at 10 µM
[7] = target: Activated CDC42 kinase 1 (Homo sapiens) (UniProt Q07912); details: at 1 µM
[8] = target: Activated CDC42 kinase 1 (Homo sapiens) (UniProt Q07912); details: at 10 µM
[9] = target: ALK tyrosine kinase receptor (Homo sapiens) (UniProt Q9UM73); details: at 1 µM
[10] = target: ALK tyrosine kinase receptor (Homo sapiens) (UniProt Q9UM73); details: at 10 µM
[11] = target: T1, AMP-activated protein kinase (AMPK) alpha-1/beta-1/gamma-1 (Homo sapiens) (UniProt P54619+Q9Y478+Q13131); details: at 1 µM
[12] = target: T1, AMP-activated protein kinase (AMPK) alpha-1/beta-1/gamma-1 (Homo sapiens); details: at 10 µM
[13] = target: T2, AMP-activated protein kinase, AMPK (Homo sapiens) (UniProt P54646+O43741+P54619+Q9UGJ0+Q9Y478+Q13131+Q9UGI9); details: at 1 µM
[14] = target: T2, AMP-activated protein kinase, AMPK (Homo sapiens); details: at 10 µM
[15] = target: T3, NUAK family SNF1-like kinase 1 (Homo sapiens) (UniProt O60285); details: at 1 µM
T3 sequence (whole entry): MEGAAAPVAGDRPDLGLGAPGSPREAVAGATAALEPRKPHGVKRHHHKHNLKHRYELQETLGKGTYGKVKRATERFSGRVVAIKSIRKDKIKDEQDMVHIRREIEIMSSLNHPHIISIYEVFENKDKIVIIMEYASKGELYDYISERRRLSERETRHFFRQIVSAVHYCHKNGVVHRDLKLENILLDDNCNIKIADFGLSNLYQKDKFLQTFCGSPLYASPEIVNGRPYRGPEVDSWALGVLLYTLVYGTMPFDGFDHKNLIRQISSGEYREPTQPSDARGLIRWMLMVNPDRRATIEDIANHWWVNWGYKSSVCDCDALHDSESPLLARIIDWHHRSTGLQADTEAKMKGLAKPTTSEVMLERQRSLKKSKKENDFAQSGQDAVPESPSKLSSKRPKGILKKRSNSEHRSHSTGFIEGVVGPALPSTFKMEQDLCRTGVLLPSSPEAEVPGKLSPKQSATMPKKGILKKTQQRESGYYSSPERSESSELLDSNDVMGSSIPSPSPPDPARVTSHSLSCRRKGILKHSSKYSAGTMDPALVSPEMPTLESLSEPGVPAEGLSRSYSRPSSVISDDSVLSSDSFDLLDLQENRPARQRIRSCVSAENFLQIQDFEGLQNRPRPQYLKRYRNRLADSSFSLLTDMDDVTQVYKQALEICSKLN

[16] = target: T3, NUAK family SNF1-like kinase 1 (Homo sapiens); details: at 10 µM
[17] = target: T4, Mitogen-activated protein kinase kinase kinase 5 (Homo sapiens) (UniProt Q99683); details: at 1 µM
T4 sequence (whole entry): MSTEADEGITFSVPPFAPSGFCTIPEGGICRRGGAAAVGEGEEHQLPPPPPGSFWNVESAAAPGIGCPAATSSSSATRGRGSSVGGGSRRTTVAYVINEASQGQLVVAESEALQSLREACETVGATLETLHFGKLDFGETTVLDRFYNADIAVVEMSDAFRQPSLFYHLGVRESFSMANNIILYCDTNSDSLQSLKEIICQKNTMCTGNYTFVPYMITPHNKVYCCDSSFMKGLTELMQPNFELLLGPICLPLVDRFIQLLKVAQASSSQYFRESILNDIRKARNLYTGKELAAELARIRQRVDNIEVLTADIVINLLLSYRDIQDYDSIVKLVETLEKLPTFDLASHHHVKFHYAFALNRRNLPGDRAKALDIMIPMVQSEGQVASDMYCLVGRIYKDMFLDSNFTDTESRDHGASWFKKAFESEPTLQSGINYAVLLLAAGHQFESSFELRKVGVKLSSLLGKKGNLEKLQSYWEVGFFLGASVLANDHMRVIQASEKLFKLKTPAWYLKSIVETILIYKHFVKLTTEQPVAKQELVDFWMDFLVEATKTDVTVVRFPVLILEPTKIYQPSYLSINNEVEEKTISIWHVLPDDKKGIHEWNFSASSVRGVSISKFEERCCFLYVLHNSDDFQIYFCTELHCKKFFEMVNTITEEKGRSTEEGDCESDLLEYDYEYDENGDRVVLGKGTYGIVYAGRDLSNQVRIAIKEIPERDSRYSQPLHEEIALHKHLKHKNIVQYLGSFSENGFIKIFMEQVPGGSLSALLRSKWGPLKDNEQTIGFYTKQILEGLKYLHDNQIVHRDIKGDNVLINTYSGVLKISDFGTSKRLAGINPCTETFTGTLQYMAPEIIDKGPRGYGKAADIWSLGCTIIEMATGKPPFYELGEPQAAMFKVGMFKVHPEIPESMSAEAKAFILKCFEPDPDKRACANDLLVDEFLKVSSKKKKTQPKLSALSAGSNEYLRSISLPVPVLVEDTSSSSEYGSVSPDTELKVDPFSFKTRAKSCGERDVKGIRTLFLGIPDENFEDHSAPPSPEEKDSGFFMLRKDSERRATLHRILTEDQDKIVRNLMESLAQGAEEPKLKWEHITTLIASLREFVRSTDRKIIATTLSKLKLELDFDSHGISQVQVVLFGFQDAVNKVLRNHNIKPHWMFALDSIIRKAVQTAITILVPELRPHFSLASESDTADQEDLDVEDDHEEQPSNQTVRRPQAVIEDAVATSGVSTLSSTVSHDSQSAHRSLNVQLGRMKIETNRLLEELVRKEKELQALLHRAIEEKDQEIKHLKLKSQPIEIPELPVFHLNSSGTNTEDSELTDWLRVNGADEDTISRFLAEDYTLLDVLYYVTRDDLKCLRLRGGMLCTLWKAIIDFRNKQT

[18] = target: T5, Activin receptor type-1B (Homo sapiens) (UniProt P36896); details: at 1 µM
T5 sequence (whole entry): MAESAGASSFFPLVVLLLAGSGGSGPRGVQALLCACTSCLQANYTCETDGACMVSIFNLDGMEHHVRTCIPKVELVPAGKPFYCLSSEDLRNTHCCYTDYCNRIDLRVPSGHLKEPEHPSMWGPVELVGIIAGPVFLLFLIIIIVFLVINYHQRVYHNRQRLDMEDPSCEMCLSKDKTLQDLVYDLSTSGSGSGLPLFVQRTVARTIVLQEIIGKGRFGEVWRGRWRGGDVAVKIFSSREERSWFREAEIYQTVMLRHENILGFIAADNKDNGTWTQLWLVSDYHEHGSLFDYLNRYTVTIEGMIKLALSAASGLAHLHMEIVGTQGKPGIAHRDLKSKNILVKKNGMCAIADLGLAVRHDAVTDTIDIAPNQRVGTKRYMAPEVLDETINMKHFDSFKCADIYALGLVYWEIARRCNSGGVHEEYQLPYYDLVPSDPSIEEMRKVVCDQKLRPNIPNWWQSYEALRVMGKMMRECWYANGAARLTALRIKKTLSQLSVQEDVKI

[19] = target: T5, Activin receptor type-1B (Homo sapiens); details: at 10 µM
[20] = target: Serine/threonine-protein kinase PAK 4 (Homo sapiens) (UniProt O96013); details: at 1 µM

Chain of Serine/threonine-protein kinase PAK 4 (Homo sapiens) (O96013 whole entry, looked up): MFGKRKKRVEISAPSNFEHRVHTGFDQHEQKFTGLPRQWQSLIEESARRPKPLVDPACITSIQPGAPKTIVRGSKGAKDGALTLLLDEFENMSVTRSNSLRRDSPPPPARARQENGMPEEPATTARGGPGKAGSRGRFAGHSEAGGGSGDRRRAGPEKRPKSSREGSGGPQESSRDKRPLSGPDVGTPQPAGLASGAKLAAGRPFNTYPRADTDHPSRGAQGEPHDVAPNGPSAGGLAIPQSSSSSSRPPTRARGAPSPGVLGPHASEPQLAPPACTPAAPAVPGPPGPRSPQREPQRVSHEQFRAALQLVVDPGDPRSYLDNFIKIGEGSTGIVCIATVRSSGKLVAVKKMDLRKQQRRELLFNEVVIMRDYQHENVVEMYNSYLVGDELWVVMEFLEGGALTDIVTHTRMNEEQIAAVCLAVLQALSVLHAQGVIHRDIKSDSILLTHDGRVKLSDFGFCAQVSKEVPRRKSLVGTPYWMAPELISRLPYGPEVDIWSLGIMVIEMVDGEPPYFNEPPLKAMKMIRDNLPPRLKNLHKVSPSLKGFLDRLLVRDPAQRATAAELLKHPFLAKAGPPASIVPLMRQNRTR
Chain of Serine/threonine-protein kinase PAK 6 (Homo sapiens) (Q9NQU5 whole entry, looked up, the tested form may be a part): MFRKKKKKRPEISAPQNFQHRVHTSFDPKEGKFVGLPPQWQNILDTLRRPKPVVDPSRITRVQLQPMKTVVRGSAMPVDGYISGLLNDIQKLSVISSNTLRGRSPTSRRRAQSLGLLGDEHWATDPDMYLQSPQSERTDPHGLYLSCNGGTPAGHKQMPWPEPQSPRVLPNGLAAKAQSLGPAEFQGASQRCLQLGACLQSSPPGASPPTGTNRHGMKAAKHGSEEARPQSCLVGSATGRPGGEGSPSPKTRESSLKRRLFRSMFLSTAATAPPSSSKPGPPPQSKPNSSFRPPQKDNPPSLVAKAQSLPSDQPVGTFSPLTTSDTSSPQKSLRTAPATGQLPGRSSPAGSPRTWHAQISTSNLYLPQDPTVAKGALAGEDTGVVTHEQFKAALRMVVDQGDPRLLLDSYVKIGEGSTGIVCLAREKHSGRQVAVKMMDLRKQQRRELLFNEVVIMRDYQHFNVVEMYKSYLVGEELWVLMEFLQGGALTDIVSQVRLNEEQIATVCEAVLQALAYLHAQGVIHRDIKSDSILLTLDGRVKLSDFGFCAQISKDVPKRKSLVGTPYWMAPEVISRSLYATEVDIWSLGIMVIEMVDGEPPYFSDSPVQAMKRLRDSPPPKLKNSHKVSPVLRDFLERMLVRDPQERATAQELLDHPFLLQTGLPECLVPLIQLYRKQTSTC
Chain of Serine/threonine-protein kinase PAK 5 (Homo sapiens) (Q9P286 whole entry, looked up): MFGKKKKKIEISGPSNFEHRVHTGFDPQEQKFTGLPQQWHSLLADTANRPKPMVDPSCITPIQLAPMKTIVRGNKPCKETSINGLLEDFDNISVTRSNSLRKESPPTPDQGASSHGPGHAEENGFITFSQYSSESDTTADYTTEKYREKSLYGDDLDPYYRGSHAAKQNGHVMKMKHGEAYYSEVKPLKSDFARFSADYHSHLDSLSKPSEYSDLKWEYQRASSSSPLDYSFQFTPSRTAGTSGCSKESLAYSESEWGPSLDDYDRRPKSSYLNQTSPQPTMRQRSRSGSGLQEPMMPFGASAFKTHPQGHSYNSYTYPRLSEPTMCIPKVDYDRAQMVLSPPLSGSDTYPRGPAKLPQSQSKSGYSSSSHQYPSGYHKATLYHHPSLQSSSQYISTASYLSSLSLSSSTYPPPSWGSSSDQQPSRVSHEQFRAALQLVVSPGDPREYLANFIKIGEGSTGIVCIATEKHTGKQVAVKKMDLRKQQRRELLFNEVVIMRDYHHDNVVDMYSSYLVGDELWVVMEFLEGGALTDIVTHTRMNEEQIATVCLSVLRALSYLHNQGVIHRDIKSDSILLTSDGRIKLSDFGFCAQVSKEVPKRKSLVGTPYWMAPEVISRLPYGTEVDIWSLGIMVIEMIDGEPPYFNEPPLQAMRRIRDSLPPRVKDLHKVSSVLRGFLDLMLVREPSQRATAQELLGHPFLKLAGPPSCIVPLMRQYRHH
Chain of PAS domain-containing serine/threonine-protein kinase (Homo sapiens) (Q96RG2 whole entry, the tested form may be a part): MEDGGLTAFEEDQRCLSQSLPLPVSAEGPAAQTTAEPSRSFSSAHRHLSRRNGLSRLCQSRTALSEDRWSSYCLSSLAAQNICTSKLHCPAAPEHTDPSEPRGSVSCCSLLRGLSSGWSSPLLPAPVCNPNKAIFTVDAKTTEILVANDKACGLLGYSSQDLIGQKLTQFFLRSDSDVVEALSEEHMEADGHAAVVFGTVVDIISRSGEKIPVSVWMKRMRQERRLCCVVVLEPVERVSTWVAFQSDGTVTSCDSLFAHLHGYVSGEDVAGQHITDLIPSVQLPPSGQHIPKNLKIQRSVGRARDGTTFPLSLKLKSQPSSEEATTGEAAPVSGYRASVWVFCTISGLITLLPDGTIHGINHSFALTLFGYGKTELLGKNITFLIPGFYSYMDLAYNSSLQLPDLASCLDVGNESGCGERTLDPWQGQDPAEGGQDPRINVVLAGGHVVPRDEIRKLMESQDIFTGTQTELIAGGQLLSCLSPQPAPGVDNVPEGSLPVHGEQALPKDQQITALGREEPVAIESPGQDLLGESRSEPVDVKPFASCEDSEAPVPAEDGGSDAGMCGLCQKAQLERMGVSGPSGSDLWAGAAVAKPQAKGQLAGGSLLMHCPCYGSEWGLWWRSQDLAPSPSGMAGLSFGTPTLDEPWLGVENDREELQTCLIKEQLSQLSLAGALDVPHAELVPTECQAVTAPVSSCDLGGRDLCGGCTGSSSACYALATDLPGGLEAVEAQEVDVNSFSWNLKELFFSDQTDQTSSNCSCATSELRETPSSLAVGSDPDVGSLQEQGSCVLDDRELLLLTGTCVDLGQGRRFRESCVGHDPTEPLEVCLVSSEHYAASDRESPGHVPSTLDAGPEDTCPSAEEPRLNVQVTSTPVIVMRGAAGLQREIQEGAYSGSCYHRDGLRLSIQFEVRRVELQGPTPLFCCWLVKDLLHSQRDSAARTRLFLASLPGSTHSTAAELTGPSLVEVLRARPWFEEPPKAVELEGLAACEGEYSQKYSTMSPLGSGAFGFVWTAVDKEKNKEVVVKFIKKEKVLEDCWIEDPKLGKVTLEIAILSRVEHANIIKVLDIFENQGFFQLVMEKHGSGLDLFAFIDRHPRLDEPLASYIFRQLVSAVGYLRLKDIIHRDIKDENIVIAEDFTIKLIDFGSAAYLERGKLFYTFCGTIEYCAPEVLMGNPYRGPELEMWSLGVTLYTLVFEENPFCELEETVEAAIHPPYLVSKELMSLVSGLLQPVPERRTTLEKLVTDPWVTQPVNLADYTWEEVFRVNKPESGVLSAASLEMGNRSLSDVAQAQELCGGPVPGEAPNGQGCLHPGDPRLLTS
Chain of ALK tyrosine kinase receptor (Homo sapiens) (Q9UM73 19-1620 limits assumed): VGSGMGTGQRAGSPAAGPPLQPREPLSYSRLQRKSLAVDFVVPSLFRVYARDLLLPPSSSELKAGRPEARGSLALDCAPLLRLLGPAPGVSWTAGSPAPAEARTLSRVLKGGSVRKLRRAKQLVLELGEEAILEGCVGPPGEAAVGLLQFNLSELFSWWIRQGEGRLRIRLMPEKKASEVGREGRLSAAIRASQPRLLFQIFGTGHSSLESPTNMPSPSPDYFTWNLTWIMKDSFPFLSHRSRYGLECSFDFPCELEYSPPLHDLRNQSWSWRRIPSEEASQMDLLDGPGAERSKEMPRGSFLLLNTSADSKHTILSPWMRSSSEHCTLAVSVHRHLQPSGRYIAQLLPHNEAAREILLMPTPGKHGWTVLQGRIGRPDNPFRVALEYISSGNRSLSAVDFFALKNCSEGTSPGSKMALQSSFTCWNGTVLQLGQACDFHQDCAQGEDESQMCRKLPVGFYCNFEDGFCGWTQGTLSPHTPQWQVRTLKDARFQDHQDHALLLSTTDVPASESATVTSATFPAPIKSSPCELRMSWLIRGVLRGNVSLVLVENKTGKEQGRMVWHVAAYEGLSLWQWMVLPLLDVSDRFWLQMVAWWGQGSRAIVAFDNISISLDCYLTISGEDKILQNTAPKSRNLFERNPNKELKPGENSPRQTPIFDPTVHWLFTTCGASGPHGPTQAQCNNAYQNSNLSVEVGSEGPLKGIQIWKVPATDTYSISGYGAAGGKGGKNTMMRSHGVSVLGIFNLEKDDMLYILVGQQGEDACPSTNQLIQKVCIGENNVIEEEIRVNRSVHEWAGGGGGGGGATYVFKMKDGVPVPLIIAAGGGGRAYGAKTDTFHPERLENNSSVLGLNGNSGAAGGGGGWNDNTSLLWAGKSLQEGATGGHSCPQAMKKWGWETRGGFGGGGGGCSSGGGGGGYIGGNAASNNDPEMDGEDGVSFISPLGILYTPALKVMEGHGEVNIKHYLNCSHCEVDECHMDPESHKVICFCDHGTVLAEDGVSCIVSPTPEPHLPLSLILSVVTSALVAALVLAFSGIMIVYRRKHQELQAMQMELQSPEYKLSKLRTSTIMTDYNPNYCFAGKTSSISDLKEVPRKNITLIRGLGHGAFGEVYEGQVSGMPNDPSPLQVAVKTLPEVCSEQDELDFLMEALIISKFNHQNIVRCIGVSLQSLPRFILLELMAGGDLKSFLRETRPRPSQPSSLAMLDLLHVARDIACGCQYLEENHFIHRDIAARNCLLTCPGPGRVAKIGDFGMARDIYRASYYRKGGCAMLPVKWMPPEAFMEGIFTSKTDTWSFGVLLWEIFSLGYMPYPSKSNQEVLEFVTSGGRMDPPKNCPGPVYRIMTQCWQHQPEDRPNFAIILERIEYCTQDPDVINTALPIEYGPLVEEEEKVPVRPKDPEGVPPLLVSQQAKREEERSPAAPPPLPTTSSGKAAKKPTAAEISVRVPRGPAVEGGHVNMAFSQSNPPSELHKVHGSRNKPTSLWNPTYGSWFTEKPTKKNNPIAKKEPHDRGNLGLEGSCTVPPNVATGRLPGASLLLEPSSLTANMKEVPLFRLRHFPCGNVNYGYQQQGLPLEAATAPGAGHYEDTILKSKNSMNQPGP

SMILES	residual activity [1] [%]	residual activity [2] [%]	residual activity [3] [%]	residual activity [4] [%]	residual activity [5] [%]	residual activity [6] [%]	residual activity [7] [%]	residual activity [8] [%]	residual activity [9] [%]	residual activity [10] [%]	residual activity [11] [%]	residual activity [12] [%]	residual activity [13] [%]	residual activity [14] [%]	residual activity [15] [%]	residual activity [16] [%]	residual activity [17] [%]	residual activity [18] [%]	residual activity [19] [%]	residual activity [20] [%]
CSc1nc(-c2ccc(F)cc2)c(-c2ccnc(NC(C)c3ccccc3)c2)[nH]1 (centres undefined)	92	102	83	96	81	64	90	50	82	56	88	59	80	56	101	60	101			
O=C(Nc1nc2ccccc2n1CCN1CCOCC1)c1cccc([N+](=O)[O-])c1						84	81	55	70	75			79	83		66	113			
O=C1NC(=O)C(c2cn(CCCO)c3ncccc23)=C1c1cnccn1				78	75	89	82	71	84	67	92	75	94	80	62	50	78	83		
Cc1cc(C)c(/C=C2\C(=O)Nc3ccccc32)[nH]1	69				62		52	18	37	13	55	29			35	19				
Fc1ccc(-c2nc3n(c2-c2ccncc2)CCS3)cc1							87	79	86	94						90	96	100	29	
CN([C@@H](Cc1ccc(OS(=O)(=O)c2cccc3cnccc23)cc1)C(=O)N1CCN(c2ccccc2)CC1)S(=O)(=O)c1cccc2cnccc12		115	72	84	50	79	100		74	57				86			115		86	
N#C/C(=C1/Nc2ccccc2S1)c1ccnc(NCCc2cccnc2)n1		84	72					12	64	18		70	99	67	97	82	78			
CCCCc1c(-c2ccc(O)cc2)[nH]c2nccnc12		56	36	94	47		26	6	71	37	85	71	75	67	12	16	93	88	34	
COc1cc2ncnc(Nc3cccc(Cl)c3)c2cc1OC		109	84	102	87		34	6	100	107		67		74		52	103	105	101	
COc1cc2c(cc1OC)-c1n[nH]c(Nc3cccc(F)c3)c1C2				98	99				74		80	65		69		68	74			
O=C1Nc2ccccc2/C1=C\c1c(Cl)[nH]c2ccccc12					85	67	84	48	81	49				58		46				
N#Cc1c(NC(=O)c2cccc3ccccc23)sc2c1CCCC2				100	66	96	85	61	80	91	86	97	98			92	88	87	93	
O=S(=O)(NCCNC/C=C/c1ccc(Br)cc1)c1cccc2cnccc12					55	81	77	43			52	15	60	19	42	11				
O=S(=O)(c1cccc2cnccc12)N1CCCNCC1	101									74						52				106
Nc1nccc(-c2c(-c3ccc(F)cc3)ncn2C2CCNCC2)n1								39						70		77			40	
O=C(c1ccccc1)c1ccc(N2CCOCC2)cc1O		92	114	82	85	78	94	72	78		98	72	89	81		90	91	123		
CCOc1nc(NC(=O)Cc2cc(OC)ccc2OC)cc(N)c1C#N				100	77		73	58	81	69										
COc1cc2nccc(Oc3ccc(NC(=O)Nc4cc(C)on4)c(Cl)c3)c2cc1OC		82	52	104	54	62	20	6						82				105	57	
Nc1ncnc2[nH]nc(Nc3ccc(F)cc3)c12		104	97	102	81	62	60	17	82	67	100	69	99	65	98	90		114	77	111
